Screens as filed in PubChem BioAssay.
Sampled rows, rich in hits. Any-hit rate of the full collection: about 19%.
TDP1 cell CPT = qHTS for Inhibitors of human tyrosyl-DNA phosphodiesterase 1 (TDP1): qHTS in cells in presence of CPT; chicken DT40 Tdp1-/-;hTDP1 cells + 20 nM CPT, ATP luminescence, 48 h; Potency, µM (highest dose often 46.2 µM), for the others: at the highest dose activity change, negative = growth inhibition, most hits filed as inhibitors; hit rate 12% among 420,000; AID 686979, 2013; also: nearly all actives have a fitted effect of over 55% in size
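Cell growth measured by CellTiter-Glo luminescence after a minimum 48 h, 37 C compound exposure with 20 nM CPT in Tdp1-knockout DT40 cells stably expressing hTDP1, seeded 400/well; qHTS titration format.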
KB-3-1 tox = qHTS assay for MDR1-selective chemotherapeutics: Primary screen using the parental adenocarcinoma cell KB-3-1 | KB-3-1 viability, CellTiter-Glo ATP luminescence, 72 h | hit rate 1.4% among 400,000 | AID 1347075, 2019 | Potency, µM (titrated, usually from 46.1 µM), usual class: cytotoxic; also: nearly all actives have a fitted effect of over 60% in size
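Here the drug-naive KB-3-1 line serves as comparator for MDR sub-line selectivity; cells received compound titrations, 72 h at 37 °C, then CellTiter-Glo readout.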
HT1080 IDH1KD tx = qHTS for induction of synthetic lethality in tumor cells producing 2HG: qHTS for the HT-1080-IDH1KD cell line; AID 686971, 2013; HT-1080 IDH1 knockdown viability, ATP luminescence, 48 h; hit rate 2% among 360,000; Potency, µM (doses to about 46.1 µM), for inactives: top-dose activity, negative = toxicity, most hits filed as cytotoxic;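 also: 0% = DMSO wells and -100% = cell-free medium wells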
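IDH1KD HT-1080 cells, 750/well, RPMI + 5% FBS; compound pinned after 2 h settling; 48 h, 37 °C; CellTiter-Glo luminescence; % activity normalised to DMSO and no-cell wells; curves fitted, classed by r2 and efficacy.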
HT1080NT lethal = qHTS for induction of synthetic lethality in tumor cells producing 2HG: qHTS for the HT-1080-NT fibrosarcoma cell line | Potency, µM (top dose mostly 46.1 µM), for the others: top-dose activity, negative = less viability, usual class: cytotoxic | HT-1080-NT fibrosarcoma viability, CellTiter-Glo ATP luminescence, 48 h | hit rate 1.6% among 360,000;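 also: NT is the 2HG producing partner of a matched IDH1 knockdown line; 0% = DMSO-treated cells and -100% = media-only wells without cells; nearly all actives have a fitted effect of over 55% in size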
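Read-out is CellTiter-Glo luminescence after 10 minutes at room temperature, following 48 hours' compound treatment of HT-1080-NT cells (750 cells/well, RPMI, 5% FBS, 37 degrees C).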
TDP1 cell noCPT = qHTS for Inhibitors of human tyrosyl-DNA phosphodiesterase 1 (TDP1): qHTS in cells in absence of CPT. hit rate 15% among 420,000. DT40 Tdp1-/- hTDP1 cells, no CPT, ATP luminescence, 48 h. Potency, µM (series often up to 46.2 µM), inactives show at the top dose activity change, negative = growth inhibition, actives largely listed as inhibitors. AID 686978, 2013; also: nearly all actives have a fitted effect of over 55% in size
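Chicken DT40 Tdp1-/- cells complemented with human TDP1, screened without camptothecin (DMSO vehicle only), 400 cells/well. Compounds pin-transferred, cells incubated at 37 °C for at least 48 hr. Growth read as ATP-dependent luminescence (CellTiter-Glo, 30 min at RT).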
KB-V1 cytotox = qHTS assay for MDR1-selective chemotherapeutics: Primary screen using the drug-selected MDR subline cells KB-V1; Potency, µM (doses to about 46.1 µM), hits mostly cytotoxic; KB-V1 MDR cells viability, CellTiter-Glo, 72 h; hit rate 3.4% among 400,000; also: nearly all actives have a fitted effect of over 60% in size
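Cytotoxicity toward P-gp-expressing KB-V1 cells was determined as loss of CellTiter-Glo luminescence after 72 h at 37 degrees C. Compounds were tested in quantitative HTS format across a concentration range, with curves fitted to normalized data.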
The depositor's hits bear a star; i = inactive; ? = inconclusive; . = not tested or not shown. Calls follow the shape of the dose curve; as a rule, active = well fitted curve in the direction sought with a large enough effect; inconclusive = small, poorly fitted or top-dose-only effect, or another doubt; inactive = no such curve, though single readings can be large; an effect the other way counts as inactive or inconclusive. Unless noted, % is scaled to controls: 0 for no effect and ±100 for the full control effect; potency is read from the fitted curve at half-maximal effect.

SMILES	TDP1 cell CPT	KB-3-1 tox	HT1080 IDH1KD tx	HT1080NT lethal	TDP1 cell noCPT	KB-V1 cytotox
O=C(Cn1cc([N+](=O)[O-])cn1)NC1CCCCCC1	-12.9%	i	10.6%	16.9%	0.4%	i
C=CC[C@H](CC(=O)N(CCO)Cc1ccccc1)C(=O)N[C@@H](COC(=O)[C@@H](CC=C)Cc1ccc(F)cc1)Cc1c[nH]c2ccccc12	16.4µM*	i	?	?	23.1µM*	i
Cc1cc(C)n(-c2ccc(C(=O)N3CCc4ccccc43)cc2)n1	?	?	-10.2%	-12.5%	16.4µM*	?
CCOC(=O)c1cc(-c2ccccc2)n(-c2cccc(C(=O)Nc3cccc(SC)c3)c2)c1C	-12.7%	i	.	.	-9.5%	i
Cc1ccc(NC(=O)c2cccc(N3C(=O)C4C5C=CC(C5)C4C3=O)c2)cc1C (configuration not stated)	23.1µM*	i	-0.7%	4.3%	20.6µM*	i
C(=C\c1cnc2ccccc2n1)/c1ccc2c(c1)OCO2	?	?	.	.	?	i
CC(C)(CN1CCc2ccccc2C1)NS(=O)(=O)c1ccc(Cl)cc1	?	i	-24.9%	-18.4%	?	i
CC(=O)Nc1cc(-c2ccc(C(=O)N3CCOCC3)cc2)cn2c(-c3ccc(F)cc3)cnc12	?	i	-15.0%	-20.6%	8.2µM*	i
Cc1cc(C)c(NC(=O)c2ccc(CN3CCc4ccccc4C3)cc2)c(C)c1	16.4µM*	?	-23.9%	-27.7%	11.6µM*	?
C/C(=N\NC1=NCCN1)c1ccc(Cl)cc1	1.3%	i	-17.4%	-22.6%	-36.8%	i
COc1ccc(C)cc1NC(=O)c1sc2nc(-c3ccc(F)cc3)cn2c1C	-0.1%	.	.	.	-9.7%	.
O=C(CSc1nnc(Cn2c(=O)sc3ccccc32)n1CCc1ccccc1)N1CCOCC1	-20.9%	i	-0.6%	21.6%	-29.8%	18.4µM*
Cc1cccc(NC(=O)CN2C(=O)CCS(=O)(=O)c3ccccc32)c1C	-9.4%	i	12.6%	?	25.4%	i
Cc1nc(N2CCN(c3ccccn3)CC2)c2c(C)c(C(=O)Nc3ccc(Br)cc3C)sc2n1	16.4µM*	i	3.2%	9.0%	?	i
CC(O)(c1ccc(F)c(F)c1)c1nc(-c2ccc(F)c(Cl)c2)cs1 (configuration not stated)	?	i	?	32.6µM*	?	i
COc1cc2[nH]c(=O)n(CCC(=O)N3CCN(c4cccc(C)c4C)CC3)c(=O)c2cc1OC	23.1µM*	i	16.2%	-4.2%	?	i
CCOC(=O)N1CCN(C(=O)C[C@@H]2C[C@@]3(C(=O)OC)CCCCC=C3N(Cc3ccccc3)C2=O)CC1	?	i	-0.4%	16.7%	?	?
CC1CCN(S(=O)(=O)N2CCCC(C(=O)NCc3ccccc3Cl)C2)CC1 (configuration not stated)	-18.8%	i	-2.1%	1.6%	-21.0%	i
O=C(N/N=C/c1cccs1)c1cc(C2CC2)nc2ccccc12	3.66µM*	18.4µM*	?	?	2.91µM*	?
